Screens as filed in PubChem.
DT40 TDP1 CPT = growth inhibition of DT40 Tdp1-/-;hTDP1 cells with camptothecin (screen for TDP1 inhibitors); chicken DT40 Tdp1-/-;hTDP1 cells + 20 nM CPT, ATP luminescence, 48 h; Potency, µM (series often up to 46.2 µM), for inactives: at the highest dose activity change, negative = growth inhibition, usual class: inhibitors; actives 12% (n = 420,000); further: potency means the concentration at half of the fitted maximal effect; on the % scale 0 is the no-effect control and ±100 the full control effect; nearly all actives have a fitted effect of over 55% in size
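Chicken DT40 Tdp1-/- cells complemented with human TDP1, 400 cells/well, exposed to compounds plus 20 nM camptothecin for at least 48 h at 37 C; viability read as ATP content by CellTiter-Glo luminescence.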
DT40 TDP1 no CPT = qHTS for Inhibitors of human tyrosyl-DNA phosphodiesterase 1 (TDP1): qHTS in cells in absence of CPT; Potency, µM (titrated, usually from 46.2 µM), inactives show at the highest dose activity change, negative = growth inhibition, actives largely listed as inhibitors; actives 15% (n = 420,000); AID 686978, 2013; DT40 Tdp1-/- hTDP1 cells, no CPT, ATP luminescence, 48 h; further: potency means the concentration at half of the fitted maximal effect; on the % scale 0 is the no-effect control and ±100 the full control effect; nearly all actives have a fitted effect of over 55% in size
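Chicken DT40 Tdp1-/- cells stably complemented with human TDP1 were seeded at 400 cells/well with DMSO in place of 20 nM camptothecin. After compound pinning, cells grew at least 48 hr at 37 °C; viability read by CellTiter-Glo luminescence.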
TGFb SMAD3 inh = TGF-b pathway inhibition; HepG2 CAGA-GFP TGF-b/SMAD3 reporter, GFP fluorescence, 18 h; TGF-beta stimulated, 500 pg/mL final; Potency, µM (series often up to 46.1 µM), without a hit: top-dose activity, negative = inhibition, hits mostly inhibitors; actives 1.2% (n = 410,000); further: potency means the concentration at half of the fitted maximal effect; on the % scale 0 is the no-effect control and ±100 the full control effect; nearly all actives have a fitted effect of over 65% in size
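Per well, imaged GFP fluorescence of HEPG2 CAGA-GFP cells gives the signal; cells get compound, then TGF-beta (500 pg/mL final), 18 h at 37 degrees C; %Activity versus -TGF-beta and +DMSO controls.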
IL-1B inflam inh = inhibitors of inflammasome signaling (IL-1 beta secretion). THP-1 LPS/ATP IL-1B secretion, AlphaLISA, 16 h; active compounds read low. activity change, % at 57.5 µM. actives 4.7% (n = 360,000); in the data active means activity change below about -50%; inconclusive means mostly about -30% to -49%; further: on the % scale 0 is the no-effect control and ±100 the full control effect
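THP-1 cells pretreated 1 hr with compounds (up to 57.5 uM final), then stimulated with LPS (250 ng/mL final) plus ATP (1.25 mM final); secreted IL-1B measured by AlphaLISA after 16 hr, decreased signal indicating inhibition.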
TDP1 inh = inhibitors of human tyrosyl-DNA phosphodiesterase TDP1 | AID 485290 | Potency, µM (doses to about 130 µM), for inactives: top-dose activity change, negative = inhibition, actives largely listed as inhibitors | actives 0.28% (n = 350,000) | recombinant TDP1, AlphaScreen DNA substrate cleavage | Q9NUW8; further: potency means the concentration at half of the fitted maximal effect; on the % scale 0 is the no-effect control and ±100 the full control effect; nearly all actives have a fitted effect of over 40% in size
Target sequence (Q9NUW8 whole entry, looked up): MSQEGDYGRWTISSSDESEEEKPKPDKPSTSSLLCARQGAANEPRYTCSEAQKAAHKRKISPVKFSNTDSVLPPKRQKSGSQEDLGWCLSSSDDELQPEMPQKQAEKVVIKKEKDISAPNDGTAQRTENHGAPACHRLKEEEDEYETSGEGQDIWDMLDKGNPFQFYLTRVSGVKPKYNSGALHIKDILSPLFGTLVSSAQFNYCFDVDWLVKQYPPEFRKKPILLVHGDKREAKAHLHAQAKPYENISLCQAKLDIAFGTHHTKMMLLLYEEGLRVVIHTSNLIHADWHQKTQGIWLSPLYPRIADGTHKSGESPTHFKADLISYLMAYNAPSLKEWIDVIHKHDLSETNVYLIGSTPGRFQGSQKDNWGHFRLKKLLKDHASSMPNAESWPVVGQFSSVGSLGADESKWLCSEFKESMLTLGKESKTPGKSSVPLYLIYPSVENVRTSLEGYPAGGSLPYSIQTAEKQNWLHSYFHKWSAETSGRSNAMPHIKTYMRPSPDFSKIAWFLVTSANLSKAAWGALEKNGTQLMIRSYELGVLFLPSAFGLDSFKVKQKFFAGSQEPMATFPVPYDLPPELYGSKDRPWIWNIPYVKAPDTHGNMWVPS
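Compounds were preincubated with Tdp1 (1 nM final) for 15 min at room temperature before substrate (15 nM final) started a 5 min reaction; beads (10 ug/ml final) were then added for 10 min before AlphaScreen detection.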
HepG2 tox = HepG2 cytotoxicity, counter-screen for TGF-b inhibitors; HepG2 CAGA-GFP viability, ATP luminescence, 18 h; Potency, µM (highest dose often 46.1 µM), for the others: at the top dose activity change, negative = cytotoxicity, most hits filed as cytotoxic; actives 0.76% (n = 410,000); AID 588856; further: potency means the concentration at half of the fitted maximal effect
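HepG2 CAGA-GFP cells (1000/well, DMEM with 1% FBS) received compound, then TGF-beta at 500 pg/mL final, and were incubated 18 hours at 37 degrees C. Viability was read by CellTiter-Glo luminescence. Media-only wells were set as complete cell-killing and DMSO as no toxicity.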
The depositor's hits bear a star; ? = inconclusive; . = not tested or not shown; [ ] = another dose, or the depositor's remark. An excerpt weighted towards active compounds, which were near 18% of everything screened. Unless noted, the call rests on the fitted dose curve; in most records, active means well fitted curve in the direction sought with a large enough effect; inconclusive means small, poorly fitted or top-dose-only effect, or another doubt; inactive means no such curve, though single readings can be large; an effect the other way counts as inactive or inconclusive.

SMILES | DT40 TDP1 CPT | DT40 TDP1 no CPT | TGFb SMAD3 inh | IL-1B inflam inh | TDP1 inh | HepG2 tox
COc1ccc(CCNC(=O)c2cc(-c3ccc(Cl)cc3)on2)cc1OC | -2% | 0% | 2% | . | 4% | 5%
O=C1CCCC=C1[C@H](O)CCCCBr | . | . | . | . | 5%[21 µM] | .
COc1cc(/C=C(\C#N)c2nc3ccccc3s2)cc([N+](=O)[O-])c1O | ? | 16µM* | 6% | 92 | 8% | -19%
O=C(Cn1nc(Cc2cccnc2)c2ccccc2c1=O)Nc1cccnc1Cl | 13% | 1% | 3% | -8 | 6% | 13%
O=C1/C(=C/c2ccc([N+](=O)[O-])cc2)Oc2cc(O)ccc21 | ? | 7.3µM* | ? | -1 | . | -25%
Cc1ccc(NC(=S)N2CCCN(Cc3ccc(F)cc3)C2)c(C)c1 | ? | 21µM* | -10% | -22 | 6% | -1%
O=C(Nc1ccc(F)c(Cl)c1)c1cc(C2CCCCN2C(=O)c2ccc(Cl)cc2)on1 (stereo unspecified) | 21µM* | 21µM* | -12% | ? | . | -1%
C/C(CC(=O)Nc1ccc(C)c(Cl)c1)=N\NC(=O)Cc1ccccc1 | -12% | -28% | -1% | -5 | 3% | -22%
COCCNC(=S)N1CCN(c2nc(-c3ccc(Cl)cc3)cs2)CC1 | -8% | ? | ? | -20 | . | -16%
COc1ccc2[nH]cc(CCNc3ncncc3-c3ccc(N(C)C)cc3)c2c1 | ? | ? | . | . | 22%[56.1 µM] | .
CCOc1ccc2ncc(S(=O)(=O)c3ccc(C)cc3)c(N3CCC4(CC3)OCCO4)c2c1 | ? | 23µM* | ? | 0 | 8% | -9%
COC(=O)[C@@H]1N2C(=O)[C@@H](NC(=O)C(C)Oc3ccccc3)[C@H]2SC1(C)C (stereo partly specified) | ? | ? | ? | . | . | 5%
CC(C)(CNC(=O)CC1C(=O)NCCN1Cc1cccc(F)c1F)N1CCOCC1 (stereo unspecified) | 7% | 24% | ? | 15 | 0% | 3%
CCCCCNC(=O)C(c1ccc(-c2ccccc2)cc1)n1c(=O)c(-c2cc3ccccc3[nH]2)nc2ccccc21 (stereo unspecified) | -6% | -22% | . | 67 | . | .
C[C@H]1CN=C2N(CCNC(=O)CCC3CCCCC3)[C@H](Cc3ccc(O)cc3)CN21 | ? | ? | -1% | -11 | 4% | -18%
CCOc1cc(NS(=O)(=O)c2ccc(OC)cc2)c(OCC)cc1NC(=O)c1ccco1 | 21µM* | 23µM* | 10% | -8 | -3% | 2%
O=C(c1cc(-c2ccc(Cl)cc2)on1)N(Cc1cccc(F)c1)Cc1ccco1 | ? | 18µM* | -29% | . | -2% | -24%
Cc1ccc(N2CC(NC(=O)c3cccc(Cl)c3)CC2=O)cc1C (stereo unspecified) | ? | ? | -5% | . | 0% | -7%
COc1ccc(-c2nnc3ccc(SCC(=O)NCc4ccco4)nn23)cc1 | -16% | -30% | ? | 12 | 79µM* | -3%
COc1cc(NC(=O)c2ccccc2OCc2ccccc2)cc(OC)c1OC | ? | 16µM* | 3% | 30 | . | -38%
O=C(c1ccccc1)c1ccc(C(=O)N2CCN(c3ccc(O)cc3)CC2)cc1 | -27% | -30% | -26% | -5 | 5% | -52%
CC1(C)CC2CC(C)(CN2c2ncnc3ccccc23)C1 (stereo unspecified) | 8.2µM* | 9.2µM* | ? | -82* | 1% | -38%
COc1cc(/C=N/N=C(N)N)ccc1OCc1ccc(Cl)cc1 | 6.5µM* | 5.8µM* | ? | -94* | 5% | 10µM*
COc1cc(C2NCC(c3ccc(Cl)cc3Cl)c3c2[nH]c2ccccc32)cc(OC)c1OC (stereo unspecified) | ? | 18µM* | -13% | -66* | 5% | 0%
CCc1nc2c(OCCC3CCCCC3)cccn2c1N(C)C(=O)c1ccccc1F | ? | ? | ? | ? | . | -96%
SMILES | DT40 TDP1 CPT | DT40 TDP1 no CPT | TGFb SMAD3 inh | IL-1B inflam inh | TDP1 inh | HepG2 tox
COc1ccc(/C=N/NC(=O)c2cc3c(ccc4ccccc43)o2)cc1OC | ? | ? | -10% | -7 | 1% | -17%
COC(=O)C1CCN(C2CN(Cc3ccc(F)cc3)S(=O)(=O)C2)CC1 (stereo unspecified) | -9% | -8% | -21% | 39 | . | -5%
Cn1nc(C2CC2)cc1NC(=O)C1(C)CCN1C(=O)CC(c1ccccc1)c1ccccc1 (stereo unspecified) | 23µM* | 13µM* | -21% | -14 | . | -20%
CCNc1nc(NCC)nc(N/N=C/c2ccc(N(C)C)cc2)n1 | ? | ? | -1% | 0 | 5% | -5%
Cc1cccnc1C(c1ccc(F)cc1)N(C)C(=O)C1CCN(CCOc2ccc(Cl)cc2Cl)CC1 (stereo unspecified) | 26µM* | 21µM* | ? | -56* | . | -100%
CN(CC(=O)NC1CC(C)(C)NC(C)(C)C1)S(=O)(=O)c1ccc(Br)cc1 | 0% | -3% | 8% | -12 | 1% | -2%
O=C(COc1ccc2cc(Br)ccc2c1)N1CCOCC1 | 15µM* | ? | -9% | -13 | 0% | 0%
COCCNC(=O)c1ccc2nc(CCc3ccccc3)oc2c1 | 11% | 4% | 2% | . | 5% | -3%
CC(C)n1cc(/C=N/NC(=O)COc2cccc3cccnc23)c2ccccc21 | ? | ? | -19% | -78* | 3% | -43%
COC(=O)Cn1c(C2CC(=O)N(c3c(C)cccc3C)C2)nc2ccccc21 (stereo unspecified) | 0% | -19% | 9% | . | 3% | 1%
